# Data taken from the supplement of paper PMC9262897, “Low-cost anti-mycobacterial drug discovery using engineered E. coli” (Nature Communications, 2022).
# Structures can show the parent of a compound that is named as a salt. ± gives the standard deviation of the averaged measurements.
# How the values were obtained:
# Assay in all cases: growth (OD600 after 10 h); higher = more growth (less inhibition)
# [1] = tested on: E. coli TESEC Alr+ wild-type control; conditions: compound 0.1 mM; raw OD600 reference: median of DMSO wells 0.241, cell-free background 0.041
# Procedure: (§1)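 TESEC Mtb Alr E. coli, or the Alr+ wild-type control, in 384-well plates with Prestwick library compounds at 0.1 mM and 1% DMSO, across arabinose induction levels of 1E3 to 1E7 nM. Growth is read as OD600 after 10 h at 37 °C in triplicate biological replicates.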
# [2] = tested on: E. coli TESEC Mtb Alr; conditions: compound 0.1 mM
# Procedure: as §1
# [3] = tested on: E. coli TESEC Mtb Asd; conditions: compound 0.1 mM
# Procedure: (§2)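 TESEC E. coli strains in which the native enzyme is deleted and replaced by arabinose-inducible Mtb Asd, DapB, CysH or TrpD, each grown in its selective medium. Strains were screened against the Prestwick library at 0.1 mM and 1% DMSO in 384-well format at low and high arabinose induction. Growth is read as OD600 after 10 h in triplicate.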
# [4] = tested on: E. coli TESEC Mtb DapB; conditions: compound 0.1 mM
# Procedure: as §2
# [5] = tested on: E. coli TESEC Alr+ wild-type control; conditions: compound 0.1 mM; raw OD600 reference: median of DMSO wells 0.49, cell-free background 0.052
# Procedure: (§3)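 TESEC Mtb Alr E. coli (ΔaraC ΔtolC ΔentC Δalr ΔdadX, arabinose-inducible Mtb Alr) or the Alr+ wild-type control strain, grown in defined M9-fructose medium without D-alanine in 96-well plates with Prestwick library compounds at 0.1 mM and 1% DMSO. Low Alr induction is 0.1 µM arabinose and high induction is 10 mM arabinose.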
# [6] = tested on: E. coli TESEC Mtb Alr; conditions: compound 0.1 mM; remark: listed apart in the source
# Procedure: as §3
# [7] = arabinose 1000 nM, raw OD600 reference: median of DMSO wells 0.294, cell-free background 0.041
# [8] = arabinose 10000 nM, raw OD600 reference: median of DMSO wells 0.264, cell-free background 0.041
# [9] = arabinose 100000 nM, raw OD600 reference: median of DMSO wells 0.201, cell-free background 0.041
# [10] = arabinose 1000000 nM, raw OD600 reference: median of DMSO wells 0.193, cell-free background 0.041
# [11] = arabinose 10000000 nM, raw OD600 reference: median of DMSO wells 0.146, cell-free background 0.041
# [12] = arabinose induction (level): High, raw OD600 reference: median of DMSO wells 0.331, cell-free background 0.041
# [13] = arabinose induction (level): Low, raw OD600 reference: median of DMSO wells 0.417, cell-free background 0.041
# [14] = arabinose induction (level): High, raw OD600 reference: median of DMSO wells […], cell-free background 0.041
# [15] = arabinose induction (level): Low, raw OD600 reference: median of DMSO wells 0.227, cell-free background 0.041
# [16] = arabinose 100 nM, raw OD600 reference: median of DMSO wells 0.413, cell-free background 0.052
# [17] = arabinose 10000000 nM, raw OD600 reference: median of DMSO wells […], cell-free background 0.052
Compound,growth [1],"growth [2, 7]","growth [2, 8]","growth [2, 9]","growth [2, 10]","growth [2, 11]","growth [3, 12]","growth [3, 13]","growth [4, 14]","growth [4, 15]",growth [5],"growth [6, 16]","growth [6, 17]"
CN1CCCN=C1/C=C/c1cccc(O)c1 [Oxantel pamoate],0.216 ± 0.016,0.303 ± 0.013,0.236 ± 0.0088,0.226 ± 0.039,0.141 ± 0.0019,0.189 ± 0.0049,0.282 ± 0.051,0.258 ± 0.009,0.1953 ± 0.0019,0.218 ± 0.019,0.496 ± 0.038,0.405 ± 0.011,0.326 ± 0.013
N=C(N=C(N)N)N1CCOCC1 [Moroxidine hydrochloride],0.255 ± 0.02,0.288 ± 0.017,0.2687 ± 0.0004,0.225 ± 0.022,0.186 ± 0.013,0.152 ± 0.0076,0.366 ± 0.025,0.404 ± 0.032,0.203 ± 0.0065,0.245 ± 0.053,0.454 ± 0.045,0.404 ± 0.011,0.355 ± 0.033
C[C@]1(Cn2ccnn2)[C@H](C(=O)O)N2C(=O)C[C@H]2S1(=O)=O [Tazobactam],0.249 ± 0.011,0.0404 ± 0.0022,0.0384 ± 0.0001,0.045 ± 0.0019,0.18 ± 0.015,0.074 ± 0.0014,0.405 ± 0.031,0.424 ± 0.022,0.195 ± 0.004,0.19 ± 0.017,0.0454 ± 0.00051,0.245 ± 0.17,0.0826 ± 0.0045
CCN1CC(CCN2CCOCC2)C(c2ccccc2)(c2ccccc2)C1=O (configuration not stated) [Doxapram hydrochloride],0.234 ± 0.0045,0.284 ± 0.0045,0.248 ± 0.004,0.199 ± 0.018,0.205 ± 0.016,0.1315 ± 0.0013,0.309 ± 0.091,0.426 ± 0.072,0.205 ± 0.018,0.243 ± 0.017,0.54 ± 0.012,0.394 ± 0.016,0.339 ± 0.014
O=P(O)(O)C(O)(Cn1ccnc1)P(=O)(O)O [Zoledronic acid hydrate],0.241 ± 0.0059,0.279 ± 0.0055,0.278 ± 0.0062,0.192 ± 0.022,0.211 ± 0.0037,0.134 ± 0.0016,0.257 ± 0.083,0.357 ± 0.034,0.193 ± 0.0053,0.279 ± 0.069,0.596 ± 0.074,0.421 ± 0.011,0.294 ± 0.021
CC(C)C(=O)c1c(C(C)C)nn2ccccc12 [Ibudilast],0.163 ± 0.0085,0.221 ± 0.0062,0.245 ± 0.0022,0.148 ± 0.0046,0.134 ± 0.0043,0.127 ± 0.0043,0.183 ± 0.011,0.372 ± 0.032,0.194 ± 0.012,0.208 ± 0.038,0.49 ± 0.013,0.401 ± 0.0083,0.229 ± 0.0069
COC(=O)C1=C(C)NC(C)=C(C(=O)OC)C1c1ccccc1[N+](=O)[O-] [Nifedipine],0.0488 ± 0.00049,0.144 ± 0.0021,0.2006 ± 0.0018,0.136 ± 0.0053,0.0952 ± 0.0041,0.149 ± 0.0044,0.0844 ± 0.0011,0.0795 ± 0.0099,0.155 ± 0.018,0.216 ± 0.069,0.447 ± 0.017,0.39 ± 0.0088,0.21 ± 0.039
CCCCC(C)(O)C/C=C/[C@H]1[C@H](O)CC(=O)[C@@H]1CCCCCCC(=O)OC (mixture of isomers) [Misoprostol],0.323 ± 0.014,0.3803 ± 0.0025,0.278 ± 0.0043,0.474 ± 0.013,0.193 ± 0.009,0.22 ± 0.013,0.35 ± 0.071,0.44 ± 0.022,0.332 ± 0.034,0.311 ± 0.044,0.518 ± 0.094,0.432 ± 0.0064,0.378 ± 0.013
Cc1ccc(S(=O)(=O)NC(=O)NN2CCCCCC2)cc1 [Tolazamide],0.256 ± 0.0047,0.293 ± 0.0069,0.281 ± 0.005,0.249 ± 0.0083,0.186 ± 0.012,0.17 ± 0.0032,0.293 ± 0.026,0.414 ± 0.05,0.214 ± 0.0044,0.235 ± 0.015,0.482 ± 0.053,0.398 ± 0.017,0.354 ± 0.014
CCOC(=O)[C@H](CCc1ccccc1)N[C@H]1CCc2ccccc2N(CC(=O)O)C1=O [Benazepril HCl],0.245 ± 0.011,0.044 ± 0.0065,0.0504 ± 0.011,0.253 ± 0.023,0.173 ± 0.0047,0.1615 ± 0.0012,0.293 ± 0.042,0.36 ± 0.066,0.198 ± 0.0085,0.24 ± 0.038,0.559 ± 0.042,0.0476 ± 0.0029,0.331 ± 0.015
CCc1c2c(nc3ccc(OC(=O)N4CCC(N5CCCCC5)CC4)cc13)-c1cc3c(c(=O)n1C2)COC(=O)[C@]3(O)CC [Irinotecan hydrochloride trihydrate],0.234 ± 0.0062,0.32 ± 0.0061,0.2556 ± 0.0019,0.218 ± 0.015,0.18 ± 0.0024,0.156 ± 0.0056,0.321 ± 0.042,0.414 ± 0.026,0.227 ± 0.0094,0.243 ± 0.0046,0.514 ± 0.052,0.401 ± 0.0022,0.366 ± 0.018
C[C@@H]1C[C@H]2[C@@H]3C[C@H](F)C4=CC(=O)C=C[C@]4(C)[C@@]3(F)[C@@H](O)C[C@]2(C)[C@@]1(O)C(=O)CO [Flumethasone],0.212 ± 0.0028,0.275 ± 0.013,0.256 ± 0.0067,0.188 ± 0.0075,0.154 ± 0.0069,0.127 ± 0.0043,0.231 ± 0.007,0.429 ± 0.022,0.193 ± 0.011,0.229 ± 0.014,0.543 ± 0.0085,0.402 ± 0.0073,0.307 ± 0.013
CN(C/C=C/c1ccccc1)Cc1cccc2ccccc12 [Naftifine hydrochloride],0.0432 ± 0.0006,0.0444 ± 0.001,0.04317 ± 0.00021,0.045 ± 0.0005,0.0437 ± 0.0015,0.0527 ± 0.00066,0.269 ± 0.035,0.313 ± 0.069,0.125 ± 0.008,0.133 ± 0.0053,0.374 ± 0.0058,0.266 ± 0.14,0.052 ± 0.0013
O=C1Nc2ccc(Cl)cc2[C@@](C#CC2CC2)(C(F)(F)F)O1 [Efavirenz],0.0395 ± 0.00017,0.0401 ± 0.00093,0.0421 ± 0.0013,0.0412 ± 0.0003,0.03963 ± 0.00025,0.0413 ± 0.0013,0.0541 ± 0.0055,0.0488 ± 0.0019,0.0481 ± 0.00017,0.048 ± 0.00069,0.047 ± 0.00044,0.259 ± 0.075,0.049 ± 0.00044
